Shown are actives, neighbours in structure and some others; about 2.9% of the full set was active somewhere.
LYPLA2 inh: blocks human lysophospholipase 2, a PME1 counter-screen | AID 2177 | inhibition, % at 5.9 µM | recombinant LYPLA2, FP-Rh probe fluorescence polarization | 320,000 tested, 0.38% active;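 active means inhibition above the screen-wide mean plus 3 SD, limit set per campaign, cut at about 26% in these data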;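 further: 0% = LYPLA2 with DMSO and 100% = wells lacking LYPLA2 enzyme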
Target sequence (O95372 whole entry, looked up): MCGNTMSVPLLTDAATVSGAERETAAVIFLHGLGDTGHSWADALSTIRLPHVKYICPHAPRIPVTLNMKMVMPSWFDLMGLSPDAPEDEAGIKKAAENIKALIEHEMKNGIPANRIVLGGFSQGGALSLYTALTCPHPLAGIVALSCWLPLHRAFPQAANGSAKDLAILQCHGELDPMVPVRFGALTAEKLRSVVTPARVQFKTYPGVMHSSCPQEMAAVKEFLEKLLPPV
LYPLA1 counter: counter-screen for PME1 inhibitors: inhibitors of human LYPLA1 | AID 2174 | recombinant LYPLA1, FP-Rh probe fluorescence polarization | 320,000 tested, 0.16% active | inhibition, % at 5.9 µM;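 active means inhibition above the mean of all tested compounds plus 3 SD, set per campaign, cut at about 14% in these data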;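 further: inhibitors block serine hydrolase probe labeling of LYPLA1 so polarization falls; 0% = enzyme with DMSO and 100% = wells lacking LYPLA1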
Target sequence (O75608 whole entry, looked up): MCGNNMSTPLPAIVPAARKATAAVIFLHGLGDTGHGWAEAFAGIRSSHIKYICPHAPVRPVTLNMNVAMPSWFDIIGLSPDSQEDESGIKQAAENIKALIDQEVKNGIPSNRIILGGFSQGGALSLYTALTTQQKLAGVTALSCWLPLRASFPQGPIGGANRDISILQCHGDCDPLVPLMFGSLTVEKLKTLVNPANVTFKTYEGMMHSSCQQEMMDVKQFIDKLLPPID
PAFAH1B3 inh: inhibitors of human PAFAH1B3; recombinant PAFAH1B3, FP-rhodamine probe, fluorescence polarization; inhibition, % at 3.39 µM; 340,000 tested, 0.28% active;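 active means inhibition above the screen-wide average of all tested compounds plus 3 SD, cut at about 25% in these data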;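 further: 0% = enzyme with DMSO only and 100% = wells lacking PAFAH1B3 protein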
PAFAH1B2 inh: inhibitors of human PAFAH1B2; 340,000 tested, 1.2% active; recombinant PAFAH1B2, FP-rhodamine activity probe, fluorescence polarization; inhibition, % at 3.39 µM; P68402;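 active means inhibition above the mean of all tested compounds plus 3 SD, cut at about 24% in these data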;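 further: 0% = enzyme with DMSO and 100% = wells lacking PAFAH1B2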
pPAFAH inh: inhibitors of human plasma PAF acetylhydrolase (pPAFAH); inhibition, % at 3.39 µM; 330,000 tested, 1.5% active; Q13093; recombinant pPAFAH, FP-rhodamine probe fluorescence polarization; AID 463082;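 active means inhibition above the mean inhibition across the screen plus 3 SD, cut at about 25% in these data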;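 further: inhibitors block binding of the rhodamine activity-based probe so polarization drops; 0% = enzyme with DMSO and 100% = wells lacking pPAFAH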
PAFAH2 FP inh: inhibitors of human PAFAH2; AID 492956; 340,000 tested, 0.99% active; inhibition, % at 3.39 µM; recombinant PAFAH2, FP-rhodamine activity probe, fluorescence polarization; Q99487;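 active means inhibition above the mean over all tested compounds plus 3 SD, cut at about 30% in these data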;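 further: inhibitors block probe labeling of enzyme so polarization drops; 0% = enzyme with DMSO and 100% = wells lacking PAFAH2 protein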
* = called active by the depositor; x = not tested or not shown.

SMILES	LYPLA2 inh	LYPLA1 counter	PAFAH1B3 inh	PAFAH1B2 inh	pPAFAH inh	PAFAH2 FP inh
Cc1ccc(NC(=O)CN(C)C(=O)CCC(=O)N2CCOCC2)cc1	0	-3	5	2	3	3
O=C(NCc1cccnc1)Nc1ccc(Br)cc1Cl	-6	-2	-2	-3	1	-2
Cc1ccccc1-n1nc2c(c1NC(=O)c1c(-c3ccccc3Cl)noc1C)CS(=O)(=O)C2	-4	-2	3	-3	1	4
CC(C)(C)c1ccc(OCCC(=O)OCC(=O)NCc2ccccc2)cc1	0	0	-1	7	26*	0
COc1cc(/C=N/N(C)S(=O)(=O)c2ccc(C)cc2)cc([N+](=O)[O-])c1O	-1	-1	3	36*	11	5
Cc1cc(C)nc(/N=C(\N)Nc2ccc(OCc3ccccc3)cc2)n1	30*	6	-1	-2	1	4
Oc1ccccc1C1NN=C(c2ccccc2)S1 (stereo unspecified)	-4	-3	-1	6	-3	49*
Cc1nc(Nc2ccccc2)sc1-c1ccccc1	8	3	5	7	27*	2
O=C(NCc1cccnc1)c1cccc(S(=O)(=O)N2CCOCC2)c1	2	4	13	-7	5	-7
COC(=O)c1cc(NS(=O)(=O)c2ccc(N3CCCCCC3)c([N+](=O)[O-])c2)cc(C(=O)OC)c1	-18	-8	4	33*	9	6
O=C(Cc1cccs1)Nc1nnc(Cc2ccccc2)s1	-1	-6	-2	-1	19	21
O=C(CN1CCN(S(=O)(=O)c2ccc(F)cc2)CC1)c1ccc(O)c(O)c1	-8	2	13	9	6	6
COc1ccc(C(=O)OCC(=O)Nc2nnc(-c3ccccc3)o2)cc1	-3	0	-5	7	-5	2
CC(C)CNC(=O)C(=O)NCCCN1CCOCC1	5	-1	14	0	2	-3
O=C(NNC(=S)NC(=O)c1ccccc1)c1ccc([N+](=O)[O-])cc1	-1	5	0	0	6	6
O=C(NCc1cccnc1)c1cc(Sc2cccc(Cl)c2)nc2ccccc12	2	-5	-4	2	33*	10
COC(=O)CCCC1=CC2=CC(=O)C(C)(OC(=O)c3ccc(Cl)nc3)C(=O)C2=CO1 (stereo unspecified)	4	1	x	x	36*	x
Cc1ccc(-n2cccc2/C=C2/C(=N)N3C(=NC2=O)SN=C3S(C)(=O)=O)cc1	-2	-10	-8	28*	2	-6
Cc1ccc(OCCC(=O)OCC(=O)NNC(=O)c2ccccc2)cc1	1	2	8	-1	22	3
O=C(NNC(=O)c1ccc(Br)s1)NC1CCCCC1	x	x	0	5	x	-5
CCN1CCN(Cc2ccc(NC(=O)c3ccc(C)c(NC(=O)c4c[nH]c5cc(C(F)(F)F)ccc5c4=O)c3)cc2C(F)(F)F)CC1	-46	-20	-7	-1	-10	-36
CN(C)C(=O)CCc1ccc2c3c([nH]c2c1)[C@]1(C)[C@@H](C(=O)N2CCCCC2)C[C@H](CC(=O)NCC24CC5CC(CC(C5)C2)C4)C(=O)N1CC3	x	x	7	5	31*	1
CCNC(=O)C(=O)NCCc1ccc(Cl)cc1	1	-2	4	25*	5	-3
CCOc1ccccc1NC(=O)CN1C(=O)C(=O)N(Cc2ccco2)C1=O	-1	3	4	-2	6	1
NC(=O)COC(=O)C12CC3CC(CC(O)(C3)C1)C2	0	-2	5	3	4	9
SMILES	LYPLA2 inh	LYPLA1 counter	PAFAH1B3 inh	PAFAH1B2 inh	pPAFAH inh	PAFAH2 FP inh
COc1cc(-c2nc3ccc(C)cn3c2NCc2ccccc2)ccc1-c1cccc(Cl)c1	x	x	6	0	30*	2
Cc1ccc(Cl)cc1NC(=O)COC(=O)C1CC1	-4	-1	2	0	-4	20
COc1ccc(-c2oc(=O)c3cc(OC)c(OC)cc3c2-c2ccc3c(c2)OCO3)cc1	x	x	-7	0	27*	-6
COc1ccc(C(=O)N/C(=C/c2cccnc2)C(=O)NCc2ccco2)cc1OC	0	1	13	6	2	14
CCOc1ccc(OCCSc2nc3ccccc3c(=O)[nH]2)cc1	-1	0	-6	31*	3	3
NC(=O)c1ccc(NC(=O)COC(=O)C2(c3ccccc3F)CCCC2)cc1	-1	-2	8	27*	-1	2
O=C(NCCCC(=O)N1CCOCC1)c1cccnc1	-3	-1	5	8	1	2
O=c1[nH]c2sc3c(c2c2nncn12)CCCC3	7	0	6	3	1	14
CCOc1ccc(CNc2ccc3c(c2)ncn3C)cc1	2	1	10	2	-1	3
CN(C)c1ccc(C(=O)OCC(=O)NCCCc2ccccc2)cc1	0	0	-3	6	33*	85*
O=[N+]([O-])c1cc2oc3c(c2c(C=NCc2ccncc2)c1O)CCCC3	x	x	26*	8	x	37*
COc1ccc(OCC(=O)N/N=C/C(C)=C/c2ccco2)c(Br)c1	-14	-4	0	-7	2	-2
Cc1ccc(NC(=O)COC(=O)CC2CCCC2)cc1Cl	6	2	7	-4	18	68*
N/C(CCS(=O)(=O)c1ccc(Cl)cc1)=N\OC(=O)c1ccccc1C(F)(F)F	7	3	2	11	-2	7
Cc1ccc(CCNS(=O)(=O)c2cc3c(cc2C)NC(=O)CO3)cc1	0	0	-3	24*	9	-7
O=C1c2ccc(Oc3ccc([N+](=O)[O-])cc3)cc2C(=O)N1CCO	20	0	7	9	3	3
Cc1cc(=O)oc2c(CN3CCCC3)c(O)c(Cl)cc12	2	0	10	8	8	13
COc1cccc(OC)c1C(=O)OCC(=O)NCCCc1ccccc1	3	2	-3	9	6	2
O=C(COC(=O)CCC1CCCC1)Nc1ccccc1Br	-8	-4	11	3	34*	20
COc1ccc(NS(=O)(=O)c2cccc(C(=O)NCC3(N(C)C)CCCCC3)c2)cc1	-6	-5	6	-5	30*	-5
C/C(=N/NC(=O)CN1CCN(S(=O)(=O)c2ccc(C)cc2)CC1)c1cccc(O)c1	-5	3	6	25*	4	-5
Cc1cccc(N2CCN(C(=O)n3ccnc3)CC2)c1C	2	1	14	-1	33*	7
Cc1cccc(NS(=O)(=O)c2cc(C(=O)NCCC3=CCCCC3)ccc2Cl)c1	-30	-17	-3	25*	12	2
